This is an account of results in PubChem BioAssay.

The nature of experiment [1]: inhibitors of TNFa-induced NFkB p65 translocation, primary screen, imaging, HUVEC, MLSMR starter and 10KST1 sets (AID 438;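 active means inhibition above 20% together with a positive visual image hit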;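 further: compound added about 3h40 before a 20 min TNFalpha stimulation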;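 on inhibition: signal is the nuclear over cytoplasmic p65 intensity ratio per well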). The settings on record: HUVEC TNFa-induced p65 nuclear translocation; cell count: measured here: nuclei count (cytotoxicity indicator), at 2.08 µM; inhibition: at 2 µM, stronger effect = higher value, 0% TNFa-plus-vehicle, 100% no-TNFa wells.
Experiment [2] is described as follows: inhibitors of mutant huntingtin aggregation, primary screen, imaging, exon1htt(103Q)mCFP cells, high-content imaging (AID 483;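 active means visual image review flags a hit and inhibition of aggregation exceeds 20%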;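 further: compound exposure lasted 3 days before fixation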;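 on nuclei count: percent of the per-plate median nuclei count of sample wells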). The settings on record: exon1htt(103Q)mCFP cell line, aggregate imaging, at 2 µM; inhibition of aggregation: stronger effect = higher value; nuclei count: measured here: cell count, toxicity.
A short description of experiment [3]: inhibitors of E-selectin induction by TNFa, primary screen, imaging, HUVEC, immunofluorescence, MLSMR starter and 10KST1 sets (AID 487).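 On inhibition: signal is fraction of cell area covered by stained E-selectin grains.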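 On nuclei count: 100% = median nuclei count of all wells on the same plate.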 The settings on record: HUVEC TNFalpha-induced E-selectin immunofluorescence imaging, at 2 µM; inhibition: stronger effect = higher value; nuclei count: measured here: cell number, toxicity.
A short description of experiment [4]: DUSP6 inhibitors restoring Erk phosphorylation by chemical complementation, primary imaging in DUSP6-transfected HeLa (AID 609;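 active means compounds giving at least 50% inhibition in the cell-based MKP-3 phosphatase rescue imaging test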;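 on inhibition: phospho-Erk level distribution per well compared with pooled transfected vehicle control wells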). The settings on record: HeLa MKP-3 transfected, phospho-Erk imaging KS statistic, at 10 µM, cells stimulated with TPA for 15 min.
For experiment [5], the target named is Dual specificity protein phosphatase 6 (Homo sapiens) (UniProt Q16828). The description is as above. As to conditions: HeLa MKP-3 transfected, phospho-Erk imaging KS statistic; at 10 µM; stronger effect = higher value; cells stimulated with TPA for 15 min.
Experiment [6] concerns the target Voltage-gated potassium channel subunit beta-2 (Rattus norvegicus) (UniProt P62483). The experiment is described as follows: KvBeta enzyme negative modulators, primary screen, biochemical, NADPH fluorescence (AID 622;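 active means fluorescence slope higher than the sample average by over 3 SD, cut at about -0.22 in these data, passing the limit was not always enough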;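 further: slope of raw intensity against log time taken from 70 to 1610 s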). As to conditions: recombinant KvBeta, 4-cyanobenzaldehyde reduction, at 10 µM, stronger effect = higher value.
Experiment [7] shares this target. The experiment is described as follows: KvBeta positive modulators, primary screen, biochemical, NADPH fluorescence (AID 623;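 active means NADPH fluorescence slope more negative than the mean of all samples by about 3 SD, 99.7% confidence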;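 further: fluorescence intensity change per second fitted from 20 to 320 s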). As to conditions: Recombinant KvBeta, NADPH fluorescence decrease slope, 10 min; at 10 µM; stronger effect = lower value.
The target of experiment [8] is Alpha-2C adrenergic receptor (Homo sapiens) (UniProt P18825). The experiment can be described thus: modulators of alpha2C/GIRK thallium flux, primary screen, cell-based, HEK293 alpha2C/GIRK1/2 (AID 624;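 active means fluorescence slope after compound addition differing from the mean of all screened samples at 99.7% confidence, in either direction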;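 further: slope of fluorescence ratio to pre-addition baseline per second over 15 to 24 s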). The settings on record: thallium flux BTC fluorescence, at 10 µM, actives lie on both sides.
Experiment [9] in a line: inhibitors of larval lipid processing in zebrafish, primary screen, whole organism, PED6 fluorescence, gall bladder and intestine (AID 686;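 active means a full or partial loss of lipid-probe fluorescence in the fish gall bladder, intestine or both, judged by eye; inactive means no fluorescence loss, or compound toxic to the fish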;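 further: larvae 5 to 7 days old with five fish per well; signal comes from phospholipase A2 cleavage of quenched PED6 carried via bile; overnight exposure to compound and PED6 before scoring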). As to conditions: Zebrafish larvae PED6 lipid processing, fluorescence scoring; screened at 20 µM (by protocol).
Experiment [10] is described as follows: inhibitors of Chlamydomonas gravitaxis, primary screen, whole organism, Chlamydomonas reinhardtii, WT vs cilia-less mutant, absorbance, 96-well (AID 463189;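 active means inhibition at or above 50% relative to wild type and mutant plate controls; inactive means inhibition below 50%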;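 further: 0% = wild type cc124 cells in DMSO and 100% = ciliumless bld1 mutant cells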). The settings on record: OD600 absorbance, 2 days, at 10 µM, stronger effect = higher value.
Experiment [11] is described as follows: inhibitors of Sendai virus-induced IRF3 signaling, primary screen, TLR/RLR signaling modifier project, cell-based, Sendai virus stimulus, luciferase, 10K MLSCN set (AID 602276;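 active means inhibition at or above 50% at 10 µM; inactive means inhibition below 50%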;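 further: firefly luciferase from ISG56 promoter only with Renilla not read in this screen; 0% = Sendai virus plus DMSO and 100% = medium plus DMSO without virus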). The settings on record: HEK293 RL24 IRF3 luciferase reporter, at 10 µM, stronger effect = higher value.
The nature of experiment [12]: inhibitors of poly I:C-induced TLR3 signaling, primary screen, cell-based, poly I:C stimulus, luciferase, 10K MLSCN set (AID 602277;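 active means inhibition of the reporter signal at or above 50%; inactive means inhibition below 50%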). The settings on record: HEK293-TLR3 RL24 IRF3 luciferase reporter, at 10 µM, stronger effect = higher value. Background: In a reporter assay the amount or activity of a reporter protein is the signal.
The mark [13] stands for this setting: measured here: cell density z-score.
Where [14] appears, read: measured here: nuclear c-Myc green intensity z-score.
Setting [15] is: measured here: nuclear pErk red intensity z-score, stronger effect = higher value.

Activity calls are given as the source filed them.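 How the source made its calls, unless noted: active means visually confirmed hit in the image check and inhibition above 20%; inconclusive means visually confirmed hit but inhibition not above 20%; inactive means no visual hit in the image check.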

Dual specificity protein phosphatase 6 (Homo sapiens), sequence (Q16828 whole entry, looked up): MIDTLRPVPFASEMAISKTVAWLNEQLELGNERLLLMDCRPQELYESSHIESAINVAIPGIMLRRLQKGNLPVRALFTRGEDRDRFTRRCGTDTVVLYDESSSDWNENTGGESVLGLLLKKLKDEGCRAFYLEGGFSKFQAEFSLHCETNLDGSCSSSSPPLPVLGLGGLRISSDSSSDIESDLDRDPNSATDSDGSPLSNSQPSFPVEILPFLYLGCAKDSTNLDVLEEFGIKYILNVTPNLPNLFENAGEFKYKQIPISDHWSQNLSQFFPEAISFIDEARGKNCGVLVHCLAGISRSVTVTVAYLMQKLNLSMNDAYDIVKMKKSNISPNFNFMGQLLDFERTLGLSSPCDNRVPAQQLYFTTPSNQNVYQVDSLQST
Voltage-gated potassium channel subunit beta-2 (Rattus norvegicus), sequence (P62483 whole entry, looked up): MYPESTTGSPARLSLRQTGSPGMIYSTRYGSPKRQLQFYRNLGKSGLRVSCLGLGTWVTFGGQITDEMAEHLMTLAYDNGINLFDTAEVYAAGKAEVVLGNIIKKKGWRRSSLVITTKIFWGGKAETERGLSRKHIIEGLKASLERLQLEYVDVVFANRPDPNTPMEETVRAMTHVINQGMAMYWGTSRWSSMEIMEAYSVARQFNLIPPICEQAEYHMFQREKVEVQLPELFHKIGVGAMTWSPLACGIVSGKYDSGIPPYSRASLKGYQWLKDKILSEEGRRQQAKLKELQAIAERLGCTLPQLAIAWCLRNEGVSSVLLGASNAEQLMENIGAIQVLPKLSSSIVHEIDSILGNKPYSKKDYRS
Alpha-2C adrenergic receptor (Homo sapiens), sequence (P18825 whole entry, looked up): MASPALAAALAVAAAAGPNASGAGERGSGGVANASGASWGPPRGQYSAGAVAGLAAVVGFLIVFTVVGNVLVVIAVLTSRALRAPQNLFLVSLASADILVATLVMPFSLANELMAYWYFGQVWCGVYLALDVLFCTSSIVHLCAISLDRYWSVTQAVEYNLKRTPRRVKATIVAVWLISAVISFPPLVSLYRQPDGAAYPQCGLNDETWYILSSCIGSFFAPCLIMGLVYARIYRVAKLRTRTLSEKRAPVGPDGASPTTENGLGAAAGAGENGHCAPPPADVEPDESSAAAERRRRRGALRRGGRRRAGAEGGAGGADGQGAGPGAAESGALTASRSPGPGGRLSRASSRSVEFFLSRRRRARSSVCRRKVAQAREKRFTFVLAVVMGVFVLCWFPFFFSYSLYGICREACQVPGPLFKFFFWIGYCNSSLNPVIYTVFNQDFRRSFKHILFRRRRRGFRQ

Turning to `C[N+](C)(C)CCOP(=O)([O-])OC[C@H](O)CO`, the cell count in experiment [1] amounted to 713. Moreover, the inhibition in [1] was -2.4% (inactive); in [3], -60.7% (inactive); in [5], 15.3% (inactive); in experiment [10], 27.2% (inactive); in experiment [11] it was -4.92% (inactive); in experiment [12], -2.18% (inactive). In [2], the inhibition of aggregation was -22.9% (inactive). Moreover, the nuclei count in [2] stood at 105%; in experiment [3], 109%. Moreover, the z-score in [4] (setting [13]) was 0.542; in experiment [4] (setting [14]) it was 0.427; in [4] (setting [15]), -0.871. Besides, in experiment [6], the fluorescence slope is -0.472 (inactive). The NADPH fluorescence slope in experiment [7] is -5.7e-05 (inactive). For the same compound, in experiment [8], the slope was 0.00513 (inactive). For the same compound, in experiment [9], the compound was classed as inactive.

`OC[C@H]1O[C@@H](n2cnc3c(Nc4ccccc4)ncnc32)[C@H](O)[C@@H]1O`: the cell count in experiment [1] was 606. For the same compound, the inhibition is -3.3% (inactive) in [1]; -19.9% (inactive) in [3]; -0.828% (inactive) in [5]; -14.4% (inactive) in experiment [10]; -32.6% (inactive) in [11]; -55.1% (inactive) in experiment [12]. In addition, in experiment [2], the inhibition of aggregation is 17.1% (inactive). Also, the nuclei count in experiment [2] was found to be 104%; in experiment [3] it was 107%. Moreover, the z-score was 1.07 in experiment [4] (setting [13]), -1.93 in experiment [4] (setting [14]) and -0.432 in [4] (setting [15]). For the same compound, in experiment [6], the fluorescence slope is -0.459 (inactive). The NADPH fluorescence slope in experiment [7] was -4.6e-05 (inactive). For the same compound, the slope in [8] is 0.00784 (inactive). For the same compound, the compound was classed as inactive in [9].

For `CCCCC(=O)Nc1c(O)c2ccccc2[nH]c1=O`, the cell count in experiment [1] was 450. Besides, the inhibition in [1] is 1.5% (inactive); in experiment [3] it was -155% (inactive); in [5] it was -8.95% (inactive); in experiment [10], -4.89% (inactive); in [11], 2.04% (inactive); in [12] it was 1.03% (inactive). In addition, the inhibition of aggregation in [2] is -22.7% (inactive). For the same compound, the values for the nuclei count in [2] and in [3] were 104% and 137%, respectively. Besides, the z-score in experiment [4] (setting [13]) is -1.21; in experiment [4] (setting [14]) it was 0.174; in [4] (setting [15]) it was 1.14. The fluorescence slope in [6] was -0.491 (inactive). Besides, the NADPH fluorescence slope in experiment [7] is -0.000197 (inactive). In addition, the slope in experiment [8] is 0.00511 (inactive). Besides, the call in [9] was inactive.

For `CN(CCO)CC(O)Cn1cnc2c1c(=O)n(C)c(=O)n2C` (configuration not stated) (tested in a mixture with another compound), the cell count in [1] was 638. Besides, the inhibition in [1] was -0.3% (inactive); in experiment [3] it was 6.8% (inactive); in experiment [5], 10.2% (inactive); in [10] it was -10.3% (inactive); in experiment [11] it was 3.79% (inactive); in experiment [12] it was 33.4% (inactive). In experiment [2], the inhibition of aggregation is 1.1% (inactive). In addition, the nuclei count in [2] was 103%; in [3], 125%. Besides, the z-score in [4] (setting [13]) was 0.569; in experiment [4] (setting [14]) it was 0.0927; in experiment [4] (setting [15]), 0.334. Also, the fluorescence slope in experiment [6] is -0.511 (inactive). In [7], the NADPH fluorescence slope was -6e-05 (inactive). The slope in experiment [8] was 0.00421 (inactive). In addition, the compound was called inactive in [9].

As for `CC(C)COc1nc2ccccc2nc1C(C#N)C(=O)NC1CCCCC1` (configuration not stated), in experiment [1], the cell count is 342. In addition, the inhibition in experiment [1] is -6.5% (inactive); in experiment [3], -27.9% (inactive); in experiment [5] it was -5.26% (inactive); in [10], 9.16% (inactive); in experiment [11], 13.4% (inactive); in experiment [12], 8.92% (inactive). In addition, the inhibition of aggregation in experiment [2] is 11.7% (inactive). Besides, the results for the nuclei count in experiment [2] and in experiment [3] were 98.8% and 133%, respectively. In addition, the z-score in experiment [4] (setting [13]) stood at 0.00555; in experiment [4] (setting [14]), 0.614; in [4] (setting [15]), 0.00363. Moreover, the fluorescence slope in experiment [6] is -0.423 (inactive). Also, the NADPH fluorescence slope in experiment [7] is -0.00013 (inactive). Besides, in experiment [8], the slope was 0.00573 (inactive). The call in experiment [9] was inactive.

Consider `CCCc1c(OCCCCc2nn[nH]n2)ccc(C(C)=O)c1O`, for which the cell count in experiment [1] is 599. For the same compound, the inhibition is -11.6% (inactive) in experiment [1]; -37.8% (inactive) in [3]; 9.37% (inactive) in experiment [5]; -12.8% (inactive) in experiment [10]; 15.4% (inactive) in [11]; 34.3% (inactive) in experiment [12]. In [2], the inhibition of aggregation was -9.3% (inactive). Moreover, the nuclei count stood at 95.3% in experiment [2] and 129% in experiment [3]. In addition, the z-score was 0.961 in [4] (setting [13]), 0.408 in experiment [4] (setting [14]) and -0.601 in experiment [4] (setting [15]). In addition, in [6], the fluorescence slope is -0.458 (inactive). Also, in experiment [7], the NADPH fluorescence slope is -4e-05 (inactive). The slope in experiment [8] was 0.00468 (inactive). Also, in experiment [9], the call was inactive.

The term inhibition denotes the change of the read-out against control, counted positive when it falls.
